# According to PubChem BioAssay (NCI):
# Compounds without any hit were thinned out: in the full panel of roughly 79,000, 15% have a hit. Calls of active or inactive are those of the source. No stated cut-off is given here; in the data, active means growth inhibition above about 70%; inactive means the rest.
# Assay: NCI Yeast Anticancer Drug Screen. Data for the rad18 strain (AID 177)
# Conditions: S. cerevisiae rad18 mutant growth inhibition; at 100.0 µM; active compounds read high
# Outline: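 Test articles were incubated with altered yeast defective in DNA damage repair. Results are given as inhibition of growth versus vehicle.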
row,SMILES,growth inhibition
1,Fc1cc(F)c(F)c(S)c1F,96% (active)
2,COc1ccc2cc3c4cc5c(cc4cc[n+]3cc2c1OC)OCO5,97% (active)
3,Nc1cc(Cl)ccc1Nc1ccccc1,85% (active)
4,O=C(/C(=C/c1ccc(O)cc1)c1ccccc1)c1ccccc1,86% (active)
5,O=Cc1ccccc1C=O,88% (active)
6,O=S(=O)(c1cccc(C(F)(F)F)c1)N1c2ccccc2-n2cccc2C1c1cccnc1 (centres undefined),89% (active)
7,Nc1ccc2c(c1)C(=O)c1c(F)cccc1-2,97% (active)
8,CN(C)/C(=N/C(=S)Nc1ccccc1)SCc1ccccc1,24% (inactive)
9,O=C1c2ccccc2-c2ccc(N=Cc3ccccc3)cc21,84% (active)
